Laboratory results: PubChem BioAssay AID2289 (National Center for Advancing Translational Sciences (NCATS), 2010)
In all, about 340,000 compounds went through this assay and about 3,300 (0.97%) were called active. About 9% were inconclusive and are not listed. Calls come from the whole dose curve; as a rule, active = well fitted inhibition curve with a large enough effect; inconclusive = small, poorly fitted or top-dose-only effect, or effect the other way; inactive = flat fitted curve, though single readings scatter. The list shows a part of the results.

experiment: qHTS Assay for Modulators of miRNAs and/or Inhibitors of miR-21; conditions: HeLa miR-21-FLuc reporter, luciferase luminescence, 48 h; actives lower the signal; note: nearly all actives have a fitted effect of over 55% in size
From the text: MLSCN Grant: 1 R21 NS059478-01 Assay Provider: Qihong Huang, The Wistar Institute NCGC Assay Overview: MicroRNAs (miRNAs) are endogenously encoded small (~20-25 nucleotides), nonprotein-coding RNAs that are involved in post-transcriptional repression of target messenger RNAs (mRNAs) (Le and Hannon, 2004). Estimated to be involved in the regulation of 30% of all protein-coding mRNAs (Filipowicz et al., 2008), miRNAs play a significant role in many biological processes including cellular differentiation and tissue development (Ghildiyal and Zamore, 2009).
NCGC Assay Protocol Summary: Reagents: HeLa cells stably expressing firefly luciferase (FLuc) under the control of a CMV promoter (upstream) and a miR-21 binding sequence directly downstream of the gene. These cells endogenously express miR-21. Control compounds used were compound C3 (provided by collaborator), N6-phenyladenosine (MP Biomedicals, 0215379625), and DMSO. Assay Summary: 6uL of HeLa miR-21-FLuc cells in assay buffer (DMEM, Invitrogen #21063-029; 10% FBS, HyClone #SH30071.03) were dispensed at 2000cells/well (3.3 x 10^5 cells/mL) into Greiner solid-white TC-treated 1536-well plates using a Multidrop Combi (Thermo Fisher Scientific). Plates were incubated for one hour at 37 degree Celsius, 95% humidity, 5% CO2. These assay plates were then treated with 23nL of compound or DMSO using a Kalypsys pin tool, which allows for delivery of a 24-point titration of each compound to the assay plate, with a final compound concentration ranging from approximately 40uM to 5pM. Assay plates were then incubated for 48 hours. After incubation, plates were allowed to come to RT for one hour prior to delivery of 3uL of 3X luciferase detection reagent. After a 15 minute incubation to allow for cell lysis, luciferase activity was measured using a ViewLux CCD imager (PerkinElmer), with an average exposure time of 2-12 seconds. Keywords: NIH Roadmap, MLPCN, MLSMR, qHTS, miR-21, microRNA, firefly luciferase, FLuc.
Potency is the fitted concentration of half-maximal effect.

Structure (SMILES) | Potency
O=C(NCc1ccco1)c1cc(-c2cccs2)on1 | 5.85 µM (active)
CN(C)c1ccc(/C=N\Nc2ccccn2)cc1 | 0.521 µM (active)
O=C(O)c1ccc(N/N=C/c2ccc(-c3cccc(Cl)c3)o2)cc1 | 0.927 µM (active)
Cc1ccc(OCC(=O)Nc2ccc3c(c2)OCO3)c([N+](=O)[O-])n1 | 7.36 µM (active)
O=C(NNC(=S)Nc1ccccc1Cl)c1ccccc1Br | 0.927 µM (active)
COc1ccc(NC(=O)c2cc3ccccc3o/c2=N\NS(=O)(=O)c2ccc(C)cc2)cc1 | 3.29 µM (active)
CCCn1nnc(NC(=O)c2ccc3ccccc3c2)n1 | 4.14 µM (active)
Cc1ccc2c(CSc3nnc4ccccn34)cc(=O)oc2c1C | 13.1 µM (active)
N#Cc1ccc(-c2csc(NC3=NCCCCC3)n2)cc1 | 6.56 µM (active)
O=C(NC(=S)Nc1ccccn1)c1ccco1 | 3.69 µM (active)
Cc1cccc(NC(=S)NNC(=O)c2csc(C(C)C)c2)c1 | 3.69 µM (active)
O=C(NCc1ccco1)c1cc(-c2ccccc2)on1 | 7.36 µM (active)
CCNc1nc(N)nc(Oc2ccc(C(=O)OC)cc2)n1 | 8.26 µM (active)
CCc1cc(C(=O)NNC(=S)Nc2cccc(C)c2)cs1 | 4.14 µM (active)
Cc1ccnc(Nc2nc(-c3ccc(O)c(O)c3)cs2)c1 | 4.65 µM (active)
O=C(Nc1ccc2oc(-c3ccc4ccccc4c3)nc2c1)c1cc(Br)ccc1Cl | 16.5 µM (active)
Fc1ccc(Nc2ccc(-c3ccc(F)cc3)nn2)cc1 | 3.29 µM (active)
CCOC(=O)CSc1nc2cc3c(cc2cc1C#N)OCCO3 | 0.147 µM (active)
COc1ccc(C(=O)NCCc2c[nH]c3ccccc23)cc1 | 3.29 µM (active)
Cc1ccc(Nc2nc(-c3ccc(O)c(O)c3)cs2)nc1 | 8.26 µM (active)
Nc1nc2c(-c3ccc(Br)cc3)nnn2c2ccccc12 | 0.261 µM (active)
COc1ccc(/C(N)=N/OC(=O)C2CCCCC2)cc1OC | 2.93 µM (active)
CCOc1ccc2c(c1)C(c1ccc(C)cc1)=NNC(c1ccc(C)cc1)=N2 | 8.26 µM (active)
Cc1c(-c2nc(-c3ccc(C(F)(F)F)cc3)no2)n(C)oc1=O | 0.293 µM (active)
CC(=O)c1ccc(NC(=O)c2ncn(-c3ccccc3)n2)cc1 | 5.85 µM (active)
Nc1ccc(N=Nc2ccccc2Cl)c(N)n1 | 2.07 µM (active)
Cc1ccc2oc(=O)c(/C=C(\O)c3cccs3)nc2c1 | 4.65 µM (active)

Structure (SMILES) | Potency
Fc1ccc(/C=N/Nc2ccccn2)cc1 | 8.26 µM (active)
CC1=C(C)CC(C(=O)NCC(=O)c2ccccc2)C(C(=O)O)C1 (stereo not drawn) | 4.14 µM (active)
CCOC(=O)Cc1c(C)nc2c(-c3ccccc3)cnn2c1C | 16.5 µM (active)
CCOC(=O)CSc1nc2cc3c(cc2cc1C#N)OCO3 | 1.04 µM (active)
O=C(Nc1ccccc1)Nc1ccc2ccccc2c1 | 2.93 µM (active)
Cc1cc(N)n2ncc(-c3ccc(F)cc3)c2n1 | 4.65 µM (active)
O=C(Nc1nc(-c2cccs2)cs1)C1=COCCO1 | 2.33 µM (active)
N#Cc1ccc(-c2cccnc2)nc1SCC(=O)c1ccccc1 | 5.85 µM (active)
COc1ccc(OCc2cc(C(=O)N3CCOCC3)no2)c(Cl)c1 | 2.07 µM (active)
O=C(O)c1ccc(N/N=C/c2ccc(-c3ccc(Cl)cc3Cl)o2)cc1 | 18.5 µM (active)
CCNC(=O)CCCOc1ccc(Cl)cc1Cl | 16.5 µM (active)
COc1ccc(N=Nc2cc(C)ccc2O)cc1 | 0.521 µM (active)
Clc1cccc(Cl)c1CSc1nnc2ccccn12 | 16.5 µM (active)
COc1cccc(C(=O)NCCn2ccc3ccccc32)c1 | 5.21 µM (active)
CC(=O)N(c1nnc(-c2cccc(C)c2)s1)C1CCCC1 | 8.26 µM (active)
O=C(NN/C(=N/S(=O)(=O)c1ccc(Cl)cc1)c1ccccc1)c1cccc(Cl)c1 | 2.07 µM (active)
Cc1cc(C(=O)N(C)C)sc1-c1ccccc1 | 5.21 µM (active)
Oc1ccc(-c2csc(Nc3ncccn3)n2)cc1O | 5.85 µM (active)
O=C(Cc1noc2ccccc12)Nc1ccc(Cl)cc1 | 14.7 µM (active)
C/C(=N\NC(=O)c1cccs1)C(C)(C)C | 4.65 µM (active)
Cc1cccc(Nc2nc(-c3ccc(O)c(O)c3)cs2)n1 | 8.26 µM (active)
CC(=O)Oc1ccc(-c2csc(Nc3cccc(C)n3)n2)cc1 | 1.47 µM (active)
CC(C)(C)c1ccc(SCCc2cccnc2)cc1 | 8.26 µM (active)
Cc1nc(-c2ccc3c(c2)CCC(=O)N3)cs1 | 14.7 µM (active)
Cn1nnc(NC(=O)c2ccc3ccccc3c2)n1 | 14.7 µM (active)
Cc1ccc(Cn2nnc3c(=O)[nH]c(C4CCCN(S(=O)(=O)c5ccccc5)C4)nc32)cc1 (stereo not drawn) | 18.5 µM (active)
